# Screens (PubChem)
# hgDAF-12 ag – H. glycines DAF-12 receptor agonists, primary screen, cell-based, luminescence, HEK293, GAL4 fusion, UAS-luciferase; HEK293 GAL4-hgDAF12 UAS-luciferase reporter, agonist luminescence; normalized to butyrate control; actives 1.8% (n = 370,000); activation, % at 6.8 µM; AID 687014, 2013;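 active means activation above a cutoff set at the mean of all screened compounds plus 3 SD, cut at about 10% in these data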;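 further: 0% = DMSO wells and 100% = sodium butyrate wells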
# hcDAF-12 act – H. contortus DAF-12 nuclear receptor activators, primary screen, cell-based, luminescence, HEK293, lit1-tk-luc reporter | HEK293 hcDAF-12 lit1-tk-luc reporter; 0% DMSO, 100% Δ7-dafachronic acid | activation, % at 6.8 µM | actives 1.4% (n = 370,000);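 active means activation above the mean of all tested compounds plus 3 SD, cut at about 5.5% in these data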;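 further: 100% = response to 3 µM Δ7-dafachronic acid high control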
# NF-kB expr up – activators of NF-kB expression in neurons, primary screen, cell-based, HTS; actives 1.6% (n = 190,000); fold change at 12.5 µM; human neuronal cells, NF-kB reporter expression; hits give high values; in the data active means fold change above about 3.3
# ssDAF-12 act – S. stercoralis DAF-12 nuclear receptor activators, primary screen, cell-based, luminescence, HEK293, GRIP1 co-expression, lit1-tk-luc; activation, % at 6.8 µM; Nuclear hormone receptor DAF-12 (Strongyloides stercoralis); HEK293 ssDAF-12/GRIP1 lit1-tk-luc reporter; % of 3 µM dafachronic acid response; AID 652126, 2013; actives 1% (n = 370,000);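 active means activation above the mean over all tested compounds plus 3 SD, cut at about 0.9% in these data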;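 further: 0% = DMSO-only wells and 100% = 3 µM delta7-dafachronic acid wells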
# APP 5'UTR act – activators of APP 5'UTR luciferase reporter, primary screen, SH-SY5Y cells; SH-SY5Y APP 5'UTR luciferase reporter, luminescence; zero percent = DMSO vehicle wells; activation, % at 2 µM; actives 1% (n = 190,000); AID 1276, 2008;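 active means activation above a set limit, based on mean plus 3 SD of controls, cut at about 140% in these data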
# hgDAF12 ag – H. glycines DAF-12 receptor agonists, confirmation, cell-based, luminescence, HEK293, GAL4-LBD fusion | shares compounds with hgDAF-12 ag | HEK293 GAL4-hgDAF12 luciferase reporter, agonist mode; percent of butyrate response | activation, % at 6.8 µM | actives 80% (n = 3,300);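 active means mean activation over triplicate wells above the hit cutoff derived from the earlier primary screen, cut at about 11% in these data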;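 further: 0% = DMSO low control and 100% = 2 mM sodium butyrate high control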
# LXR ag 2 – LXR agonists, Gal4 luciferase reporter, confirmation, counter-screen for hgDAF-12 agonist project, cell-based, luminescence, HEK293, H. glycines campaign | activation, % at 6.8 µM | 24 h | AID 743051, 2013 | shares compounds with hgDAF-12 ag | 3,300 tested, under 10 active;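 active means mean activation of the triplicate above a set limit carried over from the primary screen, none filed active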
# Target sequence (P55055 whole entry, looked up, the tested form may be a part): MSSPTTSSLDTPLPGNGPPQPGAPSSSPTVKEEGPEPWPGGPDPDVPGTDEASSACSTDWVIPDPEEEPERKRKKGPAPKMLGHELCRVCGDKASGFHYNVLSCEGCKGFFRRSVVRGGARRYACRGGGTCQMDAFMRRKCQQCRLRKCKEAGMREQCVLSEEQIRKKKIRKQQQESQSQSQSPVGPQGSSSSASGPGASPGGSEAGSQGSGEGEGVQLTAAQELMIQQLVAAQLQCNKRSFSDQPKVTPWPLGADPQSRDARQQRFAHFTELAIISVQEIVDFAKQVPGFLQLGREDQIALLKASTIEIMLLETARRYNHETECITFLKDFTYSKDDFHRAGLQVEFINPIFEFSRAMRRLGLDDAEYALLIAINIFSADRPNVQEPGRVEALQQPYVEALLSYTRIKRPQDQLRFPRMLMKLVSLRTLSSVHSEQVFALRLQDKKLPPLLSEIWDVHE
# An asterisk follows results filed as active; · = not tested or not shown. Rows were chosen to be rich in hits. Some 3.4% of all compounds tested hit in one or more screens of this group.
SMILES,hgDAF-12 ag,hcDAF-12 act,NF-kB expr up,ssDAF-12 act,APP 5'UTR act,hgDAF12 ag,LXR ag 2
O/N=C/c1ccccc1OCc1ccccc1Cl,-1,-2,1.2,-1,2,·,·
COC(=O)C1CN(Cc2ccccc2)CCS(=O)(=O)N1Cc1cn(Cc2ccc(Cl)cc2)nn1 (configuration not stated),0,-1,·,-1,·,·,·
Cc1ccc(Nc2nc(-c3ccccc3)c(CC(=O)O)s2)cc1,14*,2,1.3,0,53,13*,0
NC(=O)c1c(N)[nH]c(C(=O)c2ccccc2)c1-c1ccccn1,0,-1,·,-1,·,·,·
Cc1ccccc1OCCNC(=O)c1ccc2ccccc2n1,15*,2,1.4,0,146*,12*,1
COc1ccc(COc2ccc3ccc(=O)oc3c2)cc1,20*,3,·,0,·,14*,1
C=CCNc1ncnc2c1cnn2-c1ccc(Cl)cc1,15*,4,5.4*,0,239*,27*,1
Fc1ccc2cnc(-c3ccsc3)cc2c1,14*,3,·,0,·,7,0
O=C(COc1ccc(Br)cc1Cl)NC(=S)N1CCc2ccccc21,13*,6.2*,1.3,1.0*,21,4,0
Clc1ccc(-c2nnc(-c3ccccc3)c(-c3ccccc3)n2)cc1,0,-1,·,-2,·,·,·
COC(=O)[C@]12C[C@H](CC(=O)N3CCCCC3)C(=O)N(Cc3ccco3)C1=C[C@H](C(C)(C)C)O[C@@H]2C,-4,-2,·,-2,·,·,·
O=c1c2ccccc2[nH]c(=S)n1Cc1ccccc1,-1,-3,·,-1,·,·,·
CCOc1ccc2nc(N3CCCC(C(=O)NCCCN4CCOCC4)C3)sc2c1 (configuration not stated),4,4,1.3,-1,11,·,·
O=C(Nc1ccc2c(c1)OCO2)c1cnc(Cl)c(Cl)c1,21*,6.3*,·,1.8*,·,16*,1
O=C1C(=O)N(CCO)C(c2ccccc2[N+](=O)[O-])/C1=C(\O)c1ccccc1 (configuration not stated),3,2,·,0,·,·,·
Cc1c(C(=O)Nc2ccccc2F)cnn1-c1ccccc1,14*,1,·,0,·,13*,1
CN1CCN(c2ccc(NC(=O)c3ccc4c(c3)OCCO4)cc2)CC1,17*,6.1*,1.6,1,141*,11*,1
COc1cccc(-c2cn3nc(C)c(C)nc3n2)c1,15*,3,2.7,1,141*,14*,1
Cc1ccc(Nc2ncccc2C(N)=O)cc1[N+](=O)[O-],16*,3,1.2,0,75,14*,1
Cc1ccc(C(=O)Nc2ccc3c(c2)OCO3)cc1Cl,18*,6.1*,·,0,·,20*,1
CSc1ccccc1C(=O)Nc1nc2ccccc2[nH]1,10,6,2.1,0,126,·,·
O=C(NNCc1ccccc1)c1ccccn1,19*,3,·,0,·,14*,1
O=C(CC(=O)c1ccccn1)c1ccccc1,14*,4,·,0,·,16*,1
CCN1CCN(c2ccc(NC(=O)c3ccco3)cc2)CC1,14*,4,·,-1,·,13*,0
Nc1nc(Nc2cccc(F)c2)nc2ccccc12,14*,6.1*,5.3*,0,97,16*,1
SMILES,hgDAF-12 ag,hcDAF-12 act,NF-kB expr up,ssDAF-12 act,APP 5'UTR act,hgDAF12 ag,LXR ag 2
CSc1ccccc1OCc1cc(C(=O)N(C)C(C)c2ccccn2)no1 (configuration not stated),1,-1,·,-1,·,·,·
O=C(Cn1nc(-c2ccccc2)ccc1=O)NCCc1ccccc1F,1,-2,·,-1,·,·,·
CC(=O)c1ccc(NC(=O)c2cnn3ccccc23)cc1,5,4,3.1,-1,105,·,·
Cc1ccc(C(C)(C)NC(=O)C2CCC(=O)N(C3CCCCCC3)C2)cc1 (configuration not stated),13*,6.0*,·,0,·,14*,0
CC(=O)Nc1ccc(N=Nc2ccccc2)cc1,16*,5,5.3*,-1,111,15*,1
O=C1CC(N2CCCN(Cc3ccccc3)CC2)=NC(=O)N1c1ccc(Br)cc1,0,-1,·,-2,·,·,·
CCOC(=O)c1sc(NC(=O)Nc2ccc(F)cc2)nc1C,17*,4,5.3*,0,121,23*,1
Clc1ccc2nc(CNc3nc(N4CCOCC4)nc4c3ncn4-c3ccsc3)[nH]c2c1,-10,-6,·,-3,·,·,·
Cc1ccc(-c2nc(-c3ccncc3)no2)cc1,15*,4,·,0,·,15*,1
Cc1ccc(-c2nc(-c3cccnc3)no2)cc1,14*,3,6.3*,0,105,18*,1
C/C(=N\NC(=O)c1ccc(C)cc1)c1c(C)[nH]n(-c2ccccc2)c1=O,5,1,·,0,·,·,·
O=C(NCCN1CCOCC1)c1cc(-c2ccccc2)on1,24*,2,6.3*,0,29,23*,0
COc1ccc(NC(=O)CSc2nc(C)cc(=O)[nH]2)cc1OC,0,-1,·,0,·,·,·
Clc1nc(Nc2ccccc2)nc(Nc2ccccc2)n1,0,-2,2.1,-1,18,·,·
O=C(Nc1c(-c2ccc(C(F)(F)F)cc2)nc2ncccn12)c1ccccc1,2,3,·,-1,·,·,·
CCCOc1cccc(C(=O)Nc2ccc3c(c2)OCCO3)c1,19*,6.3*,·,1,·,20*,1
O=C(/C=C/c1ccc(Br)cc1)NC(=O)c1ccccc1O,13*,5,3.9*,0,95,12*,1
O=C(Nc1cccc([N+](=O)[O-])c1)Nc1ccc2c(c1)OCCO2,13*,4,3.6*,0,127,17*,1
Cn1cccc1/C=C1\SC(=O)N(c2ccccc2)C1=O,16*,3,2.8,0,117,20*,1
c1cncc(-c2nc(-c3ccc4c(c3)OCCO4)cs2)c1,15*,5.8*,·,0,·,16*,1
O=C(Nc1cccc2ccccc12)c1ccco1,0,2,·,-1,·,·,·
